High-throughput results deposited in PubChem BioAssay by National Center for Advancing Translational Sciences (NCATS).
KDM5B inh: inhibitors of human KDM5B histone demethylase. KDM5B demethylase, FDH-coupled NADH fluorescence (FDH is formaldehyde dehydrogenase). Potency, µM (doses to about 57.7 µM), actives largely listed as inhibitors. 2.6% of 220,000 active. AID 1347165; active = well fitted inhibition curve with a large enough effect; note: 0% is about no effect; nearly all actives have a fitted effect of over 70% in size
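Coupled FDH/NAD⁺ fluorescence readout. KDM5BΔAP 200 nM final; compound titration, 10 min RT preincubation; substrate mix 12.5 µM H3K4me3, 25 µM 2-OG, 50 µM Fe(II), 100 µM ascorbate, 0.25 mM NAD⁺, 0.25 U/mL FDH; ΔRFU over 30 min.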
Active calls of the source: *; i = inactive; ! = not active in a repeat. Many of the other results were omitted from the sample, so hits are more common in it than they were. Potency is the fitted concentration of half-maximal effect.

SMILES	KDM5B inh
CC(=O)N1CC(CO)C2(CCN(C(=O)Cc3ccccc3Cl)CC2)C1 (stereo not drawn)	i
Cc1cccc(OCC(=O)N[C@@H]2CN(c3ccncn3)C[C@H]2CN(C)C)c1	i
CC(C)c1ccc(CC(=O)N2CCCc3ncc(C(=O)NCCN(C)C)cc32)cc1	i
COc1ccc(-c2nc(C3CC3)nc3c2CCN(Cc2ccsc2)CC3)cc1	79µM*
COc1ccccc1CNC(=O)c1cc2n(n1)CC(c1ccc(Cl)cc1)OC2 (stereo not drawn)	i
COc1cccc(-c2cc(C(=O)NCCOc3ccccc3)[nH]n2)c1	i
O=C(c1ccccc1)N1CCC(Cc2nc(-c3ccncc3)n[nH]2)CC1	i
Cc1ncoc1C(=O)N1CCC2(CCCN(C3CCOCC3)C2=O)C1 (stereo not drawn)	i
CN(C)CCNC(=O)c1nc2nc(-c3ccccc3)c(-c3cccc(Cl)c3)cc2n1C	i
COc1cc(C)cc(C(C(=O)O)N2CCN(c3cnccn3)CC2)c1OC (stereo not drawn)	28µM*
CCCn1nc(C(=O)OCc2nnc(-c3ccccc3)o2)c2ccccc2c1=O	i
CC(C)CNC(=O)c1ccc(NC(=O)C2CCCCC2)cc1	i
COCCCNC(=O)c1ccc2c(c1)CC(=O)N2Cc1ccccc1	i
CCCc1nn(-c2ccccc2C)c(OC(C)=O)c1-c1ccc(NC(C)=O)cc1	i
Cc1csc(NC(=O)c2nc3c(o2)CCN(Cc2c(F)cccc2F)CC3)n1	i
O=C(O)C[C@@H]1CCN(S(=O)(=O)c2ccc(Cl)cc2)C[C@@H]1CC1=NCCc2cc(F)ccc21	i
CNc1ncc(C(=O)N2CCCC3(CCC(=O)N(CCOC)C3)C2)cn1 (stereo not drawn)	28µM*
CCc1noc(-c2cccn3c(CNC(=O)c4cccnc4)nnc23)n1	32µM*
COc1cccc(CNC(=O)[C@@]23CCCC[C@H]2N(CCc2ccccc2)C(=O)CC3)c1OC	i
CN(C)CC1(O)CCC2(CCN(C(=O)c3ccsc3)CC2)CC1	i
O=C(COc1ccc2c(=O)c(-c3ccccc3)coc2c1)Nc1ccc2c(c1)OCO2	i
Cc1cccc(NC(=O)CCN2CCN(Cc3cccc4ccccc34)CC2)c1	i
Cc1ccc(CC(=O)NC2CCN(c3cc(C(F)(F)F)ncn3)CC2)cc1	i
Cc1c(CC(=O)N2CCCC2)c(=O)oc2c(C)c(O)ccc12	i
O=C(CN1CC2CC(C1)[C@H]1CCCC(=O)N1C2)NCCCN1CCOCC1 (stereo partly drawn)	i
SMILES	KDM5B inh
COc1cc(CNC(=O)c2nc3nc(-c4ccccc4)c(Cl)cc3n2C)cc(OC)c1	35µM*
CC(C)CNc1ccc2c(n1)C(C)(C(=O)N1CCC1)CN(Cc1ccccc1)C2 (stereo not drawn)	28µM*
c1cn(CCc2noc(C3CCCO3)n2)c(-c2nc3c(s2)CCCC3)n1 (stereo not drawn)	32µM*
CC(C)CCNC(=S)Nc1ccccc1	i
COC(=O)c1nc2n(n1)C(c1ccc(C)cc1)C(C(=O)Nc1ccc(Cl)cc1)=C(C)N2 (stereo not drawn)	i
CCCC1=Nc2cc(C(=O)NCCCN3CCCCC3CC)ccc2Sc2ccc(C)cc21 (stereo not drawn)	i
O=C(N[C@H](Cc1ccccn1)C1CC(O)C1)c1cccc2c1NCCC2 (stereo partly drawn)	32µM*
CCCc1nc(SC)ncc1C(=O)Nc1ccc(Cl)cc1C	i
O=C(c1cccc(C(F)(F)F)c1)N1CCCC1c1ccco1 (stereo not drawn)	i
O=C(COc1ccc(Cl)cc1)N1CCC[C@H]1c1nc(-c2ccc(F)cc2)no1	i
CC1(C)Cc2cccc(OCc3ccc(C(N)=O)cc3)c2O1	i
CC(=O)c1cccc(NC(=O)c2ccccc2CSc2nc3ccccc3o2)c1	i
Cc1cc(I)ccc1NC(=S)NCCc1ccccc1	i
CC(=O)Nc1cccc(-c2ncc3c(n2)OCCN(Cc2ccc(F)cc2F)C3=O)c1	32µM*
COCC(=O)N[C@H]1C[C@@H]2C(=O)N[C@H]3CCN(C(=O)c4cccn4C)[C@@H]3C(=O)N2C1	i
c1ccc(-c2nc3ncccc3[nH]2)nc1	32µM*!
CS(=O)(=O)c1ccc(C(=O)Nc2c(Cl)cc(NC(=O)c3ccccn3)cc2Cl)cc1	i
Cc1ccc(CC(=O)N2CCN(c3nnc4ccc(C(F)(F)F)cn34)CC2)cc1	i
O=C(NCCNc1ccc(C(F)(F)F)cn1)C1CC=CCC1 (stereo not drawn)	i
CNC(=O)c1ccc2cc[nH]c2n1	i
CCCOc1ccc(Br)cc1C1C(C(=O)OC)=C(C)Nc2nnnn21 (stereo not drawn)	i
Cc1nn2c(c1-c1ccccc1-c1ccccc1)N(C(=O)Cc1ccc3c(c1)OCO3)CCC2	i
COc1ccc(S(=O)(=O)Nc2nc3ccccc3nc2Nc2cccc(OC)c2)cc1	i
COc1cc(CN2CCCC2c2cc(C(C)C)on2)cc(OC)c1OC (stereo not drawn)	i
COc1ccc(C(=O)N2CCCN(C(=O)OC(C)(C)C)CC2)cc1OC	i
SMILES	KDM5B inh
O=C(CSc1nnc(-c2ccccc2)c(-c2ccccc2)n1)NC1CCCCC1	i
Cc1cc(C(=O)NCc2ccncc2)sc1C	i
O=C(Cc1cccc(F)c1)OCc1cc(-c2ccccc2)on1	i
O=C(CCc1ncc(-c2ccccc2Cl)o1)Nc1nccs1	i
O=C(NCCc1ccc(F)cc1)c1cc(CN2CCOCC2)on1	i
CCC(=O)N1N=C(c2ccc(F)cc2)CC1c1ccc2nccnc2c1 (stereo not drawn)	i
Cc1ccccc1S(=O)(=O)N1CCCC(CCC(=O)NC2CC2)C1 (stereo not drawn)	14µM*
C#CCNC(=O)NC(CCC)c1ccccc1 (stereo not drawn)	i
N#Cc1ccc(OCCSCc2cccc(F)c2)cc1	i
CCN(Cc1ccc(C(=O)Nc2cccc(C(=O)NC3CC3)c2)cc1)C(C)C	i
CC(=O)N1CCN(C(=O)c2sc(-c3ccc(OC(F)(F)F)cc3)nc2C)CC1	i
COc1cccc(/C(O)=C2\C(=O)C(=O)N(c3ccccn3)C2c2cccc(Br)c2)c1 (stereo not drawn)	i
COc1ccc(CC(=O)Nc2ccc(OC)c3ncccc23)cc1	i
CCN(Cc1ccc(C)o1)C(=O)c1ccc2nc(-c3ccc(F)cc3)cn2c1	28µM*
Cc1ccc(-c2noc(CNC(=O)COc3cccc(C)c3)n2)cc1	i
O=C(NCC(=O)N1CCN(S(=O)(=O)c2ccc3ccccc3c2)CC1)c1ccc2c(c1)OCO2	i
Cc1nc(NC(=O)COc2ccc(Br)cc2)sc1C	i
COc1ccccc1CNc1nc(-c2cc(C)n(C3CC3)c2C)cs1	i
COc1ccc(-c2cnc3[nH]cc(CC(=O)N4CCCC4)c3c2)cc1	35µM*
Cc1nc(C)c(C(=O)N2CCC3(CC2)CN(c2ncccn2)CC3CO)s1 (stereo not drawn)	25µM*
COc1cccc(Nc2cc3c(cn2)NCCN(Cc2ccccc2)C3)c1	40µM*
COc1ccc2nc(NC(=O)c3cc(=O)c4ccc(C)cc4o3)sc2c1	i
